# The source made the active and inactive calls. The call rests on the fitted dose curve; in most records, active means well fitted curve in the direction sought with a large enough effect; inconclusive means small, poorly fitted or top-dose-only effect, or another doubt; inactive means no such curve, though single readings can be large or run the other way.
# Target: Hexokinase-4 (Homo sapiens) + Glucokinase regulatory protein (Homo sapiens) (UniProt P35557+Q14397)
# Test: qHTS assay for inhibitors of recombinant human GCK-GKRP interaction: Diaphorase-coupled assay (AID 743205)
# Details: G6PDH/diaphorase resorufin fluorescence; series mostly up to 57.5 µM; activity change, positive = activation: at the top concentration
# Text: Glucokinase (GCK) is a glucose sensor in hepatocytes and pancreatic beta-cells. Hepatic GCK is regulated by glucokinase regulatory protein (GKRP), which is predominantly localized to the liver. GKRP binds to GCK inhibiting its activity in the fasting state while in the presence of glucose the GKRP is displaced. There is an additional layer of regulation by fructose 1-phosphate and fructose 6-phosphate, which inhibit and enhance the GCK-GKRP interaction, respectively. GCK plays a role in glucose homeostasis and there is an interest in the development of strategies to activate GCK to lower blood glucose levels in type 2 diabetes. To date the majority of effort has focused on direct activation of GCK and the assays developed herein look to activate GCK by inhibiting its binding to GKRP. A compound that inhibits the interaction of GCK with GKRP could be important for the treatment of diabetes and can also be used as a tool compound to further elucidate GCK-GKRP biology. To that end, we have developed a sensitive HTS biochemical assay where in GCK activity is coupled to G6PDH and Diaphorase to interrogate the GCK-GKRP interaction. This assay was screened against a small compound library to look for modulators of activity.
# 2 uL of substrate (columns 1-48) are dispensed into Greiner, black solid-bottom 1536-well assay plates. Compounds (23 nL) are then transferred via Kalypsys pin tool equipped with 1536-pin array (10 nL slotted pins, V&P Scientific, San Diego, CA). The library compounds are in columns 5-48 and columns 1-4 serve as controls with DMSO in columns 1 and 3 and 26 mM 1:1.5 fold serial of gluckokinase activator (GKA-EMD) in column 2 and 26 mM of the glucokinase activator (GKA-EMD) in column 4. Following addition of compound and a 20 minute incubation, 1 uL of enzyme mix (GST-GCK, FLAG-GKRP and diaphorase) is added to columns 1, 2, 4-48 and 1 uL of no enzyme mix (FLAG-GKRP and diaphorase) is added to column 3 and the fluorescent product resorufin generated from resazurin was monitored on a Viewlux (PerkinElmer, Shelton, CT, USA) with excitation at 525 nm and emission at 590 nm in kinetic mode where the plate was read every minute for 30 minutes. The final concentration of reagents in the reaction are 25 mM Hepes pH 7.6, 25 mM KCl, 2 mM MgCl2, 1.4 mM 2-mercaptoethanol, 0.025% BSA, 0.01% Tween-20, 0.15 mM NADP+, 5 mM glucose, 0.4 mM ATP, 4 U/ml G6PDH, 0.1 mM resazurin, 10 nM GST-GCK, 10 nM FLAG-GKRP, diaphorase (0.1 mg/mL). Data are normalized to DMSO-treated control columns with (maximum signal) and without (minimum signal) enzyme.
# Hexokinase-4 (Homo sapiens) + Glucokinase regulatory protein (Homo sapiens), sequence (P35557 whole entry, looked up): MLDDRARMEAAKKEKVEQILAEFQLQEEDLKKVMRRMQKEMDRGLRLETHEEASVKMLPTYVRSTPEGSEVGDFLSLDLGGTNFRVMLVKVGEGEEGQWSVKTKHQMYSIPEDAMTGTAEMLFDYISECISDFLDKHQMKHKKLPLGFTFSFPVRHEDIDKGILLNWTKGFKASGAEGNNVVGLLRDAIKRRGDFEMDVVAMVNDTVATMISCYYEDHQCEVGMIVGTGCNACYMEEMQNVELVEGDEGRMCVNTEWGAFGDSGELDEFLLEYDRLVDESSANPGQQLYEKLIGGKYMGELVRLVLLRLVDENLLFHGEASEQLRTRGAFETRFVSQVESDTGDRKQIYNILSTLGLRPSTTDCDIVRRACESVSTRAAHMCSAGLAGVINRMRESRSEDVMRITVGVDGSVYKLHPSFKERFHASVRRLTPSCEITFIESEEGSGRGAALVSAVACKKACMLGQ
# Hexokinase-4 (Homo sapiens) + Glucokinase regulatory protein (Homo sapiens), sequence (Q14397 whole entry, looked up): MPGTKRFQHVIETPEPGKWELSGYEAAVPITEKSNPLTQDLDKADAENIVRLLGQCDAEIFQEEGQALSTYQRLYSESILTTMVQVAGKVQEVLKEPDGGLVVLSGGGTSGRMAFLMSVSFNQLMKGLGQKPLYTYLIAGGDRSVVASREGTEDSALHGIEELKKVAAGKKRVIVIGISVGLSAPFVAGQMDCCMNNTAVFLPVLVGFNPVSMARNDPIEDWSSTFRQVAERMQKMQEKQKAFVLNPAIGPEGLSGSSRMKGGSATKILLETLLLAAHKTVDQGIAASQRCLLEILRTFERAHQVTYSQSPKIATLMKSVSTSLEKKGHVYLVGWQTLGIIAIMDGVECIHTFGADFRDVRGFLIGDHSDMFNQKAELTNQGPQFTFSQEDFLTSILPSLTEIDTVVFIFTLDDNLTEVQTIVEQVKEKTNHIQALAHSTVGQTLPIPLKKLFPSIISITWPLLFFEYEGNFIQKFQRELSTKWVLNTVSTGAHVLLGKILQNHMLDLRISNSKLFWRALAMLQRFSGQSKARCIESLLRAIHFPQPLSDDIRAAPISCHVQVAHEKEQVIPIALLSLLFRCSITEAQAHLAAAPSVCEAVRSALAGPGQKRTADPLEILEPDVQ
row,Structure (SMILES),"activity change, positive = activation"
1,O=[N+]([O-])c1ccc(-c2nc(-c3ccc(F)cc3)c(-c3ccncc3)[nH]2)cc1,-4.87% (inactive)
2,Cc1nn(-c2ccccc2)c(C)c1/C=N/N1CCN(Cc2ccccc2)CC1,-1.62% (inactive)
3,COc1cccc2c1[C@@H]1CN(CCCCn3c(=O)[nH]c4c(sc5ncc(-c6ccccc6)nc54)c3=O)C[C@@H]1CO2,-0.0343% (inactive)
4,COc1ccccc1N1CCN(CCN2C(=O)CC3(CCCC3)CC2=O)CC1,0.165% (inactive)
5,N[C@@H](Cn1ccc(=O)c(O)c1)C(=O)O,1.05% (inactive)
6,C[N+](C)(C)CCO,-4.58% (inactive)
7,O=C1NC(=O)/C(=C/c2ccc3c(c2)OC(F)(F)O3)S1,-0.636% (inactive)
8,Brc1ccc([C@H]2CN3CCSC3=N2)cc1,1% (inactive)
9,COC(=O)C1=CO[C@@H](O)[C@@H]2C(CO)=CC[C@H]12,-1.08% (inactive)
10,Clc1ccc2c(c1)N=C(N1CCNCC1)c1ccccc1N2,-8.33% (inactive)
11,CC(C)N(CCC(=O)c1ccc2ccccc2c1)Cc1ccccc1,-0.836% (inactive)
12,Cn1cnc2c(NCc3ccccc3)nc(NCCO)nc21,-3.24% (inactive)
13,Nc1ncnc2n[nH]c(Nc3ccc(F)cc3)c12,-1.29% (inactive)
14,CN(C)c1cc2c(Nc3ccc4c(cnn4Cc4ccccc4)c3)ncnc2cn1,-46.3% (inactive)
15,NC(N)=NCCCCN=C(N)N,-5.17% (inactive)
16,CCN(CC)CCNC(=O)c1ccc(NS(C)(=O)=O)cc1,-0.089% (inactive)
17,O=C1NC(c2cccc([N+](=O)[O-])c2)=CCN1c1ccccc1O,1.23% (inactive)
